Shown are actives, neighbours in structure and some others; about 18% of the full set was active somewhere.
TDP1 cell noCPT – qHTS for Inhibitors of human tyrosyl-DNA phosphodiesterase 1 (TDP1): qHTS in cells in absence of CPT | DT40 Tdp1-/- hTDP1 cells, no CPT, ATP luminescence, 48 h | Potency, µM (doses to about 46.2 µM), inactives show top-dose activity change, negative = growth inhibition, actives largely listed as inhibitors | actives 15% (n = 420,000) | AID 686978, 2013; further: potency means the concentration at half of the fitted maximal effect; on the % scale 0 is the no-effect control and ±100 the full control effect; nearly all actives have a fitted effect of over 55% in size
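Stably hTDP1-transfected Tdp1-null chicken DT40 cells were treated with library compounds minus camptothecin and grown for at least 48 hr at 37 °C, after which cellular ATP was quantified by luminescence.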
IL1B secr inh – inflammasome signaling inhibition, IL-1 beta readout. AID 743279. actives 4.7% (n = 360,000). activity change, % at 57.5 µM. THP-1 LPS/ATP IL-1B secretion, AlphaLISA, 16 h; hits give low values; in the data active means activity change below about -50%; inconclusive means mostly about -30% to -49%; further: on the % scale 0 is the no-effect control and ±100 the full control effect
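THP-1 cells pretreated 1 hr with compounds (up to 57.5 uM final), then stimulated with LPS (250 ng/mL final) plus ATP (1.25 mM final); secreted IL-1B measured by AlphaLISA after 16 hr, decreased signal indicating inhibition.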
TDP1 block – inhibitors of human tyrosyl-DNA phosphodiesterase TDP1; recombinant TDP1, AlphaScreen DNA substrate cleavage; Potency, µM (doses to about 130 µM), for inactives: top-dose activity change, negative = inhibition, most hits filed as inhibitors; actives 0.28% (n = 350,000); further: potency means the concentration at half of the fitted maximal effect; on the % scale 0 is the no-effect control and ±100 the full control effect; nearly all actives have a fitted effect of over 40% in size
Target sequence (Q9NUW8 whole entry, looked up): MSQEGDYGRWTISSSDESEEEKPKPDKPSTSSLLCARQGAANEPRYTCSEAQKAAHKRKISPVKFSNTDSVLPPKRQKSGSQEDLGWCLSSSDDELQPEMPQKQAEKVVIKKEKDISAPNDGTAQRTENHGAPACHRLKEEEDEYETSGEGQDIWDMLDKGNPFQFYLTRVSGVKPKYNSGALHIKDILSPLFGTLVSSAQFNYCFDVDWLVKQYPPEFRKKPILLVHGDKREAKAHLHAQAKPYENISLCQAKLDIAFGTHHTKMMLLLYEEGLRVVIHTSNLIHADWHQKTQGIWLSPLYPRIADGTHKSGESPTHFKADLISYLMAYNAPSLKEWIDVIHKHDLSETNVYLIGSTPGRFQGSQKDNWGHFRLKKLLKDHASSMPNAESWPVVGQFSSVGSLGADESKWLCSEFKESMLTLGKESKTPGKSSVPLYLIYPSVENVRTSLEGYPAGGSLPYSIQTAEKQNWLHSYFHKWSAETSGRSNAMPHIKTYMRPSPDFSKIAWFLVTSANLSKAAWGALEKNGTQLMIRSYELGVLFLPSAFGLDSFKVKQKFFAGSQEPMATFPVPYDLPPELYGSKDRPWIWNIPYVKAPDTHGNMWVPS
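Recombinant human Tdp1 (E. coli-expressed, 1 nM final) preincubated with compounds 15 min at room temperature, then 5'-biotin/3'-phosphotyrosine-FITC DNA substrate (15 nM final) added for 5 min. AlphaScreen beads (10 ug/ml final) added 10 min; cleavage lowers signal.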
DT40 TDP1 CPT – DT40-hTDP1 cell growth loss with CPT. chicken DT40 Tdp1-/-;hTDP1 cells + 20 nM CPT, ATP luminescence, 48 h. Potency, µM (titrated, usually from 46.2 µM), without a hit: at the top dose activity change, negative = growth inhibition, hits mostly inhibitors. actives 12% (n = 420,000). AID 686979; further: potency means the concentration at half of the fitted maximal effect; on the % scale 0 is the no-effect control and ±100 the full control effect; nearly all actives have a fitted effect of over 55% in size
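Chicken DT40 Tdp1-/- cells stably complemented with human TDP1 were seeded at 400 cells/well in medium containing 20 nM camptothecin, exposed to pin-transferred compounds, and grown at 37 °C for at least 48 hr. Viability was read as ATP luminescence.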
HepG2 tox – HepG2 cytotoxicity, counter-screen for TGF-b inhibitors | HepG2 CAGA-GFP viability, ATP luminescence, 18 h | actives 0.76% (n = 410,000) | Potency, µM (highest dose often 46.1 µM), without a hit: at the highest dose activity change, negative = cytotoxicity, hits mostly cytotoxic; further: potency means the concentration at half of the fitted maximal effect
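HepG2 CAGA-GFP cells (1000/well, DMEM with 1% FBS) received compound, then TGF-beta at 500 pg/mL final, and were incubated 18 hours at 37 degrees C. Viability was read by CellTiter-Glo luminescence. Media-only wells were set as complete cell-killing and DMSO as no toxicity.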
TGFb SMAD3 inh – TGF-b pathway inhibition | HepG2 CAGA-GFP TGF-b/SMAD3 reporter, GFP fluorescence, 18 h; TGF-beta stimulated, 500 pg/mL final | Potency, µM (series often up to 46.1 µM), for the others: at the top dose activity, negative = inhibition, hits mostly inhibitors | actives 1.2% (n = 410,000) | AID 588855; further: potency means the concentration at half of the fitted maximal effect; on the % scale 0 is the no-effect control and ±100 the full control effect; nearly all actives have a fitted effect of over 65% in size
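HEPG2 CAGA-GFP, 1000 cells/well; 2 h settle, 37 C; cpd via pin tool; TGF-b 500 pg/mL final; 18 h, 37 C; GFP imaging ex488/em500-530; %Activity normalised to -TGF-b and +DMSO controls; CRC fit, curve class.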
Numbers without * were called inactive; ? = inconclusive; nt = no result given; [ ] = dose if it differs, or a comment. Unless noted, the call rests on the fitted dose curve; in most records, active means well fitted curve in the direction sought with a large enough effect; inconclusive means small, poorly fitted or top-dose-only effect, or another doubt; inactive means no such curve, though single readings can be large; an effect the other way counts as inactive or inconclusive.

SMILES | TDP1 cell noCPT | IL1B secr inh | TDP1 block | DT40 TDP1 CPT | HepG2 tox | TGFb SMAD3 inh
Cc1cc(OCC[N+]2(C)CCCCC2)nc2ccccc12 | 21µM* | 4 | -2% | ? | 1% | 0%
CC1(Oc2ccc(CC#N)cc2)CCN(Cc2ccc(-n3ccnc3)cc2)C1 (configuration not stated) | 13µM* | -1 | nt | ? | -27% | 6%
Cc1ccc2nc(COc3ccccc3NC(=O)c3ccccc3C)cc(=O)n2c1 | ? | nt | 3% | -19% | 5% | -2%
COc1ccc(NC(=O)C[C@H]2C(=O)N(c3ccccc3)C[C@@H]2Cc2ccccc2)cc1 | ? | -23 | nt | -23% | -35% | 1%
Cc1cccc(CN2CCc3c(OCC(=O)N4CCCc5ccccc54)cccc3C2=O)c1 | 5.8µM* | ? | 3% | 4.6µM* | -18% | ?
COc1ccc(N2C(=O)CS(=O)(=O)C23C(=O)N(Cc2ccccc2)c2ccccc23)cc1 (configuration not stated) | ? | nt | -2% | -29% | -1% | 13%
COC(=O)c1cc(Nc2cc(C)nc3ncnn23)cc(C(=O)OC)c1 | -5% | 14 | -1% | -8% | 11% | 4%
Cc1noc(C)c1-c1ccc(C(=O)NCCN2CCOCC2)c2occc12 | 29µM* | 0 | nt | ? | 0% | 35%
C=CCNc1nc(C(=O)OCC(=O)Nc2ccccc2C(F)(F)F)cs1 | 8% | -3 | 0% | 7% | 2% | 7%
O=C(NCC(c1ccco1)N1CCc2ccccc21)C(=O)Nc1ccccc1 (configuration not stated) | ? | 27 | 2%[0.505 µM] | -35% | -5% | 6%
C=CCNc1ncnc2c1ncn2[C@H]1CN(Cc2ccc(-c3ccccc3)cc2)C[C@@H](CO)O1 | 23µM* | -12 | nt | 16µM* | -20% | -7%
O=C(Nc1ccc(F)cc1F)NC1CCN(Cc2c(F)cccc2Cl)CC1 | 21µM* | nt | -2% | ? | -10% | -23%
CCC(C)NC(=O)c1ccc2nc(-c3cccs3)c(-c3cccs3)nc2c1 (configuration not stated) | 13µM* | nt | -2% | 10µM* | -12% | -15%
OCc1nc2ccccc2n1CCc1ccccc1 | 3% | 10 | 3% | -1% | -45% | -20%
COc1ccc(CCN2C(=O)c3ccccc3C2c2nnnn2-c2c(C)cccc2C)cc1OC (configuration not stated) | 12µM* | 2 | nt | 23µM* | nt | nt
C=C(C)COc1ccc(-c2n[nH]c(C)c2-c2ccc(OC)cc2)c(O)c1 | ? | -51* | 8% | ? | -109% | ?
Cc1ccccc1/C=C(\C#N)c1nc(-c2ccc(Cl)cc2)cs1 | -17% | nt | 5% | -5% | -40% | -19%
Cc1cccc(OCC(=O)Nc2ccc3c(c2)nc(CCNC(=O)c2ccco2)n3C)c1 | -29% | nt | 5% | 23µM* | 0% | -25%
CC1=C(C(=O)OC2CCCCC2)C(c2ccccc2)NC(=O)N1 (configuration not stated) | ? | -12 | ? | ? | 18% | -13%
Cc1cc(C(=O)NP(=O)(N2CCOCC2)N2CCOCC2)c(C)n1-c1ccc(Br)cc1 | -26% | 5 | 2% | -18% | -8% | 4%
COc1cc2c(-c3ccc4cc[nH]c4c3)c(-c3ccc(C#N)cc3)oc(=O)c2cc1OC | 9.2µM* | 15 | 0% | 5.8µM* | -9% | ?
COc1ccc(C(=O)Nc2ccc3nc(SCC(=O)N4CCc5ccccc54)sc3c2)cc1 | 5.2µM* | nt | -2% | 2.9µM* | 1% | -1%
S=C(NCc1ccco1)Nc1ccc(Cl)c(Cl)c1 | ? | -101* | 10% | ? | -40% | ?
CO/N=C\CC(=O)Nc1ccc(Oc2ccccc2)cc1 | 1.3µM* | 81 | 2% | 1.5µM* | -21% | -3%
CCN1C(=O)/C(=C\c2cccs2)C(C(=O)OC)=C1C | ? | -28 | 2% | 1% | 2% | 18%
SMILES | TDP1 cell noCPT | IL1B secr inh | TDP1 block | DT40 TDP1 CPT | HepG2 tox | TGFb SMAD3 inh
CS(=O)(=O)Nc1ccc2c(c1)[C@H]1C[C@H](CC(=O)NCc3ccccc3)O[C@H](CO)[C@H]1O2 | 1% | -9 | nt | 11% | 6% | 6%
Cc1nn(-c2ccccc2)c2c1C1(C(=O)N(C)c3ccccc31)C(C#N)=C(N)O2 (configuration not stated) | ? | 11 | 9% | 16µM* | -3% | 0%
CN(Cc1cccc(F)c1)C(=O)c1ccc(S(=O)(=O)N2CCOCC2)cc1 | -11% | -6 | 1% | 0% | -27% | 11%
CC1(C)CC=CC(COC(=O)c2ccccc2C(=O)O)C1 (configuration not stated) | -25% | 14 | nt | -5% | 16% | 5%
Cc1nnc(NC(=O)CSc2nccn2-c2cccc(Cl)c2)s1 | -16% | nt | 8% | 5% | -18% | -17%
Cc1nc2c(c(C)nn2-c2ccccc2)c(C)c1CCC(=O)NCc1ccccc1 | ? | nt | 0% | ? | -3% | -36%
COc1ccc(-c2noc(CSc3nnc(Cc4ccccc4)n3-c3cccc(C)c3)n2)cc1OC | 21µM* | -64* | 1% | 16µM* | -37% | ?
Cc1nn(-c2ccc(F)cc2)c(Cl)c1/C=C1\C(=O)Nc2ccccc21 | 8.2µM* | 0 | -3% | 6.5µM* | -41% | ?
Fc1ccc(CNc2ncnc3c2c(-c2ccccc2)cn3-c2ccccc2)cc1 | ? | nt | -1% | ? | -10% | -5%
COc1ccc(C2c3ccc4ccccc4c3Oc3ncn(CCN4CCOCC4)c(=N)c32)cc1OC (configuration not stated) | 15µM* | -52* | 5% | 18µM* | -69% | ?
c1ccc2c(c1)OCC(CNc1ncnc3sccc13)O2 (configuration not stated) | 0.65µM* | -12 | 2% | 1.2µM* | -42% | -24%
COc1ccc(C(=O)OCCc2sc[n+](CC(=O)c3ccccc3)c2C)cc1 | ? | -55* | 6% | ? | -16% | -8%
C=CCC1C=CC(Oc2ccc(OC)cc2)C(CO)O1 (configuration not stated) | nt | nt | 1%[21 µM] | nt | nt | nt
COc1cc(/C=N/Nc2nncn2/N=C/c2ccc(O)c(OC)c2)ccc1O | ? | 17 | 0% | ? | 10µM* | 4%
COc1ccccc1/C=C/C(=O)NC(=S)Nc1ccccn1 | -6% | 16 | 3% | -3% | -17% | 3%
COc1cc(NC(=O)c2cc(-c3cccs3)on2)cc(OC)c1OC | 16µM* | -6 | 3% | 21µM* | -17% | -8%
COc1ccc2c(COC(=O)[C@@H]3CCCN3S(=O)(=O)c3ccc(Cl)cc3)cc(=O)oc2c1 | -21% | 10 | 3%[0.505 µM] | ? | 5% | -29%

High-throughput results: PubChem BioAssay, National Center for Advancing Translational Sciences (NCATS)
